Most compounds without a hit are left out; they make up all but 4.1% or so of the library.
DAX1 inh-1 = inhibits human nuclear receptor DAX1; HEK293 Gal4-DAX1 luciferase reporter, luminescence; inhibition, % at 6.75 µM; hit rate 0.99% among 340,000; AID 504766;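 active = inhibition above the mean over all tested compounds plus 3 SD, cut at about 4.2% in these data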;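 also: 0% = DAX1-transfected cells with DMSO and 100% = empty-vector control cells with DMSO; inhibition shows as a rise in luminescence from relieved DAX1 repression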
Target sequence (P51843 207-470 limits assumed): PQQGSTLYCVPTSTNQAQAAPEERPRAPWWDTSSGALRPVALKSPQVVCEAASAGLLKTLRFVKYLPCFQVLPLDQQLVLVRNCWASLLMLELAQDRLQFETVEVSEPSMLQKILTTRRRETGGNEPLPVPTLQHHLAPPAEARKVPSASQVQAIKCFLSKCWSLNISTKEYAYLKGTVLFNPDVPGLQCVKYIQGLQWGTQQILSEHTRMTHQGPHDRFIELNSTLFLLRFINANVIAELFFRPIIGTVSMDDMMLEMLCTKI
DAX1 inh-2 = blocks DAX1 repression of SF-1 activated StAR promoter | HEK293T StAR-luciferase reporter, SF-1/DAX-1 repression relief | inhibition, % at 6.8 µM | hit rate 1.1% among 370,000 | AID 652010;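 active = inhibition above the mean over all tested compounds plus 3 SD, cut at about 3.6% in these data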;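 also: 0% = DAX-1 cells with DMSO and 100% = cells lacking DAX-1 with DMSO; higher inhibition means more luminescence from relief of DAX-1 repression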
hcDAF-12 act = activates DAF-12 receptor from parasite H. contortus. HEK293 hcDAF-12 lit1-tk-luc reporter, luminescence; 0% DMSO, 100% Δ7-dafachronic acid. activation, % at 6.8 µM. hit rate 1.4% among 370,000;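 active = activation above the mean of all tested compounds plus 3 SD, cut at about 5.5% in these data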;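 also: 100% = response to 3 µM Δ7-dafachronic acid high control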
ssDAF-12 act = S. stercoralis DAF-12 activation, primary screen; HEK293 ssDAF-12/GRIP1 lit1-tk-luc reporter, luminescence; % of 3 µM dafachronic acid response; activation, % at 6.8 µM; hit rate 1% among 370,000; AID 652126;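 active = activation above the mean over all tested compounds plus 3 SD, cut at about 0.9% in these data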;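 also: 0% = DMSO-only wells and 100% = 3 µM delta7-dafachronic acid wells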
hgDAF12 agonist = activates the H. glycines DAF-12 receptor ligand-binding domain | HEK293 GAL4-hgDAF12 UAS-luciferase reporter, agonist luminescence; normalized to butyrate control | activation, % at 6.8 µM | hit rate 1.8% among 370,000 | AID 687014;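 active = activation above a cutoff set at the mean of all screened compounds plus 3 SD, cut at about 10% in these data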;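 also: 0% = DMSO wells and 100% = sodium butyrate wells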
Numbers without * were called inactive; . = not tested or not shown.

SMILES	DAX1 inh-1	DAX1 inh-2	hcDAF-12 act	ssDAF-12 act	hgDAF12 agonist
O=C1C(c2ccncc2)=C(O)c2ccccc21	-0.5	4.3*	6.4*	0.3	11.5*
O=C(NNC(=O)c1c(O)c2ccccc2[nH]c1=O)c1ccccc1Br	0.1	0.0	2.0	0.9*	0.9
c1ccc2c(c1)CCCN2c1nc(N2CCOCC2)nc(N2CCOCC2)n1	0.8	-1.0	0.0	-0.1	0.2
COCCCNC(=O)C[C@H]1C[C@@]2(C(=O)OC)C(=C[C@H](C(C)C)O[C@@H]2C2CC2)N(Cc2ccco2)C1=O	.	-1.4	-1.4	-1.7	-2.8
O=C1c2cccc(NCCCNCCO)c2C(=O)c2cccc(NCCCNCCO)c21	0.5	-2.2	4.5	1.0*	4.7
Cc1ccc(-c2ocnc2C(=O)Nc2nc(C)cs2)cc1	5.4*	1.6	1.4	1.9*	3.7
C[C@@H]1CCCCO[C@@H](CN(C)C(=O)c2ccncc2)[C@@H](C)CN([C@H](C)CO)C(=O)c2cc(NC(=O)Cc3ccccc3)ccc2O1	0.8	-0.9	0.3	-1.4	11.3*
Cc1ccccc1NC(=O)NCCc1c[nH]c2ccccc12	-1.6	-0.6	-2.2	-0.7	-2.9
CC(=O)c1ccc(OCc2cc(C(=O)NC3CCCCC3)no2)cc1	0.8	3.6*	0.9	-0.4	6.9
Cc1ccnc2nc(C(=O)Nc3nc(-c4ccccn4)cs3)nn12	8.3*	0.3	-1.1	-1.2	-0.8
CCCCCC(=O)NC1CCCCN(Cc2ccc(C)cc2)C1=O (stereo unspecified)	.	-1.1	-1.7	-0.8	1.4
CCOc1cc(/C=N/NC(=O)c2ccccn2)ccc1OC(=O)c1cccs1	1.2	2.8	2.2	-0.9	6.0
CCn1cc(C(=O)N2CCN(c3ccc(F)cc3)CC2)c2cc(OC)c(OC)cc2c1=O	-1.2	0.1	0.1	-1.1	1.7
COc1ccc(Cl)cc1-c1nc(SCC(=O)NC(C)C)n[nH]1	-0.8	-0.2	-2.3	-2.0	-1.7
CC(=C1C(=O)c2ccccc2C1=O)N1CCc2ccccc2C1	0.5	0.7	5.7*	-0.7	3.5
COC(=O)Cc1c(OC)ccn(CCc2c[nH]c3ccccc23)c1=O	1.2	4.0*	4.8	-0.3	9.9
N#Cc1ccc(Cl)cc1NC(=O)CN1C(=O)C(=O)N(CCC2=CCCCC2)C1=O	-0.3	-0.2	4.3	1.2*	2.0
CCCCNc1ccc2c(c1)OC[C@@H](CC(C)C)NS2(=O)=O	.	-0.8	0.4	-1.4	-1.6
CC(COc1ccc(F)cc1)CN1CCC(C(O)(c2ccccc2)c2ccccc2)CC1 (stereo unspecified)	.	-1.3	-3.5	-0.9	-0.9
Clc1nccc(NCc2ccccc2)n1	1.8	0.1	-2.8	-1.9	2.3
O=[N+]([O-])c1cccc(OCCN2CCC(Cc3ccccc3)CC2)c1	5.8*	0.1	0.4	-1.5	-1.3
Cc1cc2c(SCC(=O)Nc3cccc(O)c3)ncnc2s1	0.0	1.2	6.4*	1.4*	2.4
Cn1c(Cn2c(=O)sc3ccccc32)nnc1SCC(=O)NC1CCCC1	5.2*	0.5	0.9	-0.1	1.9
CCN(CC)C(=O)O[C@H]1CC[C@@]23CCCN2C(=O)CCC[C@H]3C1	.	.	0.7	-1.0	1.4
Cn1nc(C(C)(C)C)cc1NC(=O)C1(C)CCN1C(=O)C1(c2ccccc2)CC1 (stereo unspecified)	.	-0.8	0.7	-1.5	-0.8
SMILES	DAX1 inh-1	DAX1 inh-2	hcDAF-12 act	ssDAF-12 act	hgDAF12 agonist
O=C(O)CSc1nnc2n(-c3ccccc3)c(=O)c3ccccc3n12	5.4*	-0.2	-0.7	-0.8	-2.8
O=C(Nc1nc2c(s1)CN(Cc1ccccc1)CC2)C1CCCC1	-0.3	0.1	-1.4	-0.4	2.9
NS(=O)(=O)c1ccc(CNC(=O)Cc2ccccc2[N+](=O)[O-])cc1	0.8	0.0	5.6*	-0.3	4.5
CCc1c(-c2ccc(Br)cc2)ncn1Cc1cccc(-c2ccccc2)c1	.	0.1	-1.8	-1.3	0.1
COc1cccc(C(=O)Oc2ccccc2/C=C\C(=O)c2cc3ccccc3o2)c1	-1.2	0.5	6.5*	1.6*	9.6
C#CCSc1nnc(-c2ccc(OC)cc2)o1	4.5*	2.2	2.8	0.2	11.3*
CCc1ccc(OCC(=O)NC(=S)Nc2ccc(F)cc2)c(Br)c1	1.9	0.4	1.5	-0.8	3.0
Cc1cccc(/C=C(\c2nc3ccccc3[nH]2)S(=O)(=O)c2ccccc2)c1	-5.3	-4.2	-4.6	-2.9	-10.8
CC(C)CC(=O)N/C(N)=N/c1nc2ccccc2o1	5.3*	1.7	3.2	-0.6	8.8
O=C(CNS(=O)(=O)c1ccc(F)cc1)Nc1ccccc1	0.7	0.2	1.9	-0.7	-1.5
CCCn1c2c(c(O)c(C(=O)Nc3nc4ccccc4s3)c1=O)CCCC2	1.6	0.3	6.0*	-0.4	1.1
C=Cn1ccnc1CC(O)c1ccc(OC)cc1 (stereo unspecified)	5.8*	0.5	-0.5	-1.3	-2.0
O=C1CSC(=S)N1N=Cc1c(O)ccc2ccccc12	3.0	1.5	4.1	1.0*	3.9
CCN(CC)CC(=O)Nc1ccc(-c2nc3cc(NC(=O)CN(CC)CC)ccc3o2)cc1	0.7	-1.3	0.6	1.0*	6.1
Cn1c2ccccc2c2cc(C(=O)O)ccc21	0.5	2.5	5.9*	0.3	-0.4
O=C1CCCC(=O)C1=C1SCCCS1	4.5*	0.1	0.5	-1.1	-0.4
OC(c1cccc(Cl)c1)c1ncc(-c2ccc(Oc3ccccc3)cc2)[nH]1 (stereo unspecified)	.	0.1	-0.8	-1.8	0.9
COC(=O)C[C@@H]1CC[C@H]2[C@H](COc3ccc(NC(=O)c4ccc(OC)cc4)cc3C(=O)N2C)O1	.	-0.6	-2.6	-0.8	7.1
CCC(C)N(C(=O)CSc1nnc(-c2ccco2)n1C)C1CCS(=O)(=O)C1 (stereo unspecified)	4.6*	-1.1	-1.2	-0.8	1.9
CCNC(=O)CCc1nc(-c2ccc(C(C)C)cc2)no1	.	.	-3.3	-1.9	-2.8
CC(=O)c1sc(N/N=C\c2ccccc2O)nc1C	2.0	1.1	5.1	0.1	25.5*
Cc1ccc(-c2nn(-c3ccccc3)cc2/C=C2\SC(=S)N(CC(=O)O)C2=O)cc1	-0.5	0.4	-1.1	1.6*	-2.2
COc1ccc(Cl)cc1N1C(=O)/C(=C/c2sccc2C)N=C1SCC(=O)NC1CC1	.	-0.4	-1.3	-1.1	-3.5
CCN(C(=O)COC(=O)c1ccc(Sc2ncn[nH]2)c([N+](=O)[O-])c1)c1ccccc1	.	0.0	0.1	-0.4	-3.9
O=C(c1ccc(F)cc1Cl)N1CCC(Oc2cccnc2)CC1	.	-1.2	-2.7	-2.3	-1.5
Cn1c(=NC(=O)CS(=O)(=O)c2ccccc2)sc2ccccc21	1.1	1.3	2.8	0.6	1.1
